Shown are actives, neighbours in structure and some others; about 13% of the full set was active somewhere.
HCMV inh = inhibitors of human cytomegalovirus; HFF cells, HCMV-luciferase reporter, 72 h; active compounds read low; activity change, negative = inhibition, % at 57.5 µM; 410,000 compounds, 4.5% hits; in the data active = activity change below about -60%; inconclusive = no clear call, values can overlap the other calls; inactive = above about -39%
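Luciferase read-out from HCMV-luciferase-infected HFFs (MOI 1 PFU/cell) 72 h post infection at 37C; compounds added after 16 h cell attachment; activity normalized between buffer-only basal and Salinomycin (10uM) inhibitor controls.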
Pf growth 96h = inhibits malaria parasite growth, 96 h; P. falciparum luciferase reporter growth, 96 h; Potency, µM (titrated, usually from 28.7 µM), without a hit: at the top dose activity change, negative = inhibition, actives largely listed as inhibitors; 320,000 compounds, 6.9% hits; note: potency is the fitted concentration of half-maximal effect
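Two-generation exposure (96 h) targets delayed-death phenotype. Reporter parasites carrying integrated firefly luciferase, in red cells at 2% hematocrit and 0.05% parasitemia final, kept at 37 C, 5% CO2; luminescence loss indicates inhibition.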
HCV inh = inhibitors of hepatitis C virus infection. Huh7.5.1 HCVcc-Cre infection, luciferase reporter, 44 h. AID 651820. 340,000 compounds, 3.4% hits. Potency, µM (doses to about 41.8 µM), for inactives: at the top dose activity change, negative = inhibition, actives largely listed as inhibitors; note: potency is the fitted concentration of half-maximal effect
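Luciferase read-out (15 sec integration) after a 15 min room-temperature substrate step quantifies HCVcc-Cre infection. Cells, 1,000 per well, had compound added 4 h post-plating, then virus at ~0.5 moi, and were cultured 44 h.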
Pf growth 48h = inhibits P. falciparum growth in the first generation, 48 h; P. falciparum luciferase growth in erythrocytes, 48 h; Potency, µM (series often up to 28.7 µM), without a hit: top-dose activity change, negative = inhibition, most hits filed as inhibitors; 310,000 compounds, 5.9% hits; note: potency is the fitted concentration of half-maximal effect
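Erythrocytes infected with P. falciparum carrying an integrated firefly luciferase reporter (2% hematocrit, 0.1% parasitemia final) were exposed to compounds in RPMI 1640 with 0.5% Albumax at 37 C, 5% CO2. Growth inhibition was scored as reduced luminescence.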
* hit, by the source's call; ! = a repeat was not active. Unless noted, calls come from the whole dose curve; as a rule, active = well fitted inhibition curve with a large enough effect; inconclusive = small, poorly fitted or top-dose-only effect, or another doubt; inactive = no such curve, though single readings can be large or run the other way. % is set by controls: 0 for no effect and ±100 for the full control effect.

Cc1ccccc1Nc1nnc(SCC2CCCCO2)s1 (configuration not stated) was read as HCMV inh 35, Pf growth 96h -52%, HCV inh 1% and Pf growth 48h 78%.
`Cc1ccc(-n2nc3c(c2NC(=O)c2c(-c4ccccc4Cl)noc2C)CSC3)cc1` gave Pf growth 96h 20%, HCV inh -24% and Pf growth 48h 13µM*.
`Cc1ccccc1NC(=S)N(C)Cc1cccs1` gave HCMV inh 31, Pf growth 96h inconclusive and HCV inh -2%.
`Cc1cc(C)cc(NC(=O)Cn2nnc(C(=O)NCc3ccccc3Cl)c2N)c1` gave HCMV inh -79*!, Pf growth 96h 30%, HCV inh -3% and Pf growth 48h inconclusive.
C=CCOc1cccc(/C=N/NC(=O)CN(c2cc(Cl)ccc2OC)S(=O)(=O)c2ccc(C)c([N+](=O)[O-])c2)c1 was read as HCMV inh -5, Pf growth 96h 1.2µM*, HCV inh inconclusive and Pf growth 48h inconclusive.
For COc1ccc(CC(=O)NCC(c2cccs2)S(=O)(=O)c2ccc(C)cc2)cc1 (configuration not stated) the results were HCMV inh 14.
For COc1cc(C2c3c(oc4ccc(C)cc4c3=O)C(=O)N2Cc2ccccc2)ccc1O (configuration not stated) the results were HCMV inh 15.
Screening Cc1cccc2cc(C(c3nnnn3C(C)(C)C)N3CCN(C(=O)c4ccco4)CC3)c(=O)[nH]c12 (configuration not stated) returned HCMV inh 24, Pf growth 96h -25%, HCV inh -5% and Pf growth 48h 3.3µM*.
CCSc1nnc2c(n1)OC(c1cc(OC)c(OC)c(OC)c1)Nc1ccccc1-2 (configuration not stated) was read as HCMV inh 31.
For CN(C)c1cccc(NC(=O)c2ccco2)c1 the results were HCMV inh 12, Pf growth 96h 86%, HCV inh 12% and Pf growth 48h -11%.
`Cc1ccc(-n2nnnc2SCC(=O)N2CCc3ccccc3C2)c(C)c1` gave HCMV inh -4, Pf growth 96h 13µM*, HCV inh 13µM* and Pf growth 48h inconclusive.
Screening O=c1c(-c2ccc(Cl)cc2)c(C(F)(F)F)oc2c(CN3CCCCC3)c(O)ccc12 returned HCMV inh 1.
COC(=O)c1cc(S(=O)(=O)N2CCOCC2)c(Cl)cc1N1CCOCC1 was read as HCMV inh 10, HCV inh 9% and Pf growth 48h 9%.
`O=C(Nc1ccc(NC(=S)NC(=O)c2cccs2)cc1)c1ccco1` gave HCMV inh -87*, Pf growth 96h 12%, HCV inh -23% and Pf growth 48h inconclusive.
`CC[C@]1(O)C[C@H]2CN(CCc3c([nH]c4ccccc34)[C@@](C(=O)OC)(c3cc4c(cc3OC)N(C=O)[C@H]3[C@@](O)(C(=O)OC)[C@H](OC(C)=O)[C@]5(CC)C=CCN6CC[C@]43[C@@H]65)C2)C1` gave Pf growth 96h 9.5µM* and Pf growth 48h 0.085µM*.
`Nn1c(SCC(=O)Nc2ccc3c(c2)OCO3)nnc1-c1cccc(Cl)c1` gave HCMV inh 3, Pf growth 96h 48%, HCV inh 3% and Pf growth 48h 18%.
`CCC(=O)Oc1c(Sc2ccc(Cl)cc2)c(C)nn1-c1ccccc1` gave HCMV inh -94*.
`COc1ccc(NC(=O)CCC(=O)N(Cc2ccc(OC)c(OC)c2)c2nccs2)c(OC)c1` gave HCMV inh -18, Pf growth 96h 2.9µM*, HCV inh -7% and Pf growth 48h 7%.
`COc1ccc(Nc2nc(Cl)nc(N3CCN(c4ccc(OC)cc4)CC3)n2)cc1` gave HCMV inh -34, Pf growth 96h 12µM* and Pf growth 48h inconclusive.
For CCC(=O)Nc1ccc(C2C(=O)c3ccccc3C2=O)cc1 the results were HCMV inh 147, Pf growth 96h 105%, HCV inh 2.8µM* and Pf growth 48h 39%.
For O=C(Nc1cccc(Br)c1)c1ccn[nH]1 the results were HCMV inh 13, Pf growth 96h 0.66µM*, HCV inh 18% and Pf growth 48h 78%.
Cc1onc(-c2c(Cl)cccc2Cl)c1C(=O)c1ccccc1 was read as HCMV inh -10, Pf growth 96h inconclusive, HCV inh -5% and Pf growth 48h -12%.
`Cc1ccc(NC(=O)N2CC(C)OC(C)C2)cc1[N+](=O)[O-]` (configuration not stated) gave HCMV inh 0.
For COc1ccc(/C=N/NC(=O)CCn2c3ccccc3c3ccccc32)cc1O the results were HCMV inh 17, Pf growth 96h inconclusive, HCV inh 6.3µM* and Pf growth 48h inconclusive.
`Cc1ccc(-c2nnc(N3CCC(C)CC3)c3ccccc23)cc1` gave HCMV inh -32, Pf growth 96h inconclusive, HCV inh inconclusive and Pf growth 48h inconclusive.
`COCCn1c(=O)[nH]c(=O)c2c1nc(-c1ccc(-c3ccc(Cl)cc3[N+](=O)[O-])o1)n2Cc1ccccc1` gave HCMV inh 181, Pf growth 96h 4.1µM*, HCV inh 10µM* and Pf growth 48h 4.7µM*.
Cc1csc2nc(COc3ccccc3NC(=O)c3ccc(C(C)(C)C)cc3)cc(=O)n12 was read as HCMV inh 19.
`O=C(/C=C/c1ccccc1)NC(NC(=S)Nc1cccc(Cl)c1)C(Cl)(Cl)Cl` (configuration not stated) gave HCMV inh -75*, Pf growth 96h inconclusive, HCV inh inconclusive and Pf growth 48h inconclusive.
Screening Cc1c(Cl)c(C(F)(F)F)nn1CC(=O)NCc1ccco1 returned HCMV inh -25, Pf growth 96h inconclusive, HCV inh 2% and Pf growth 48h 9%.
`C#CCOCCOCCOCCNc1nc(N2CCOCC2)nc(N2CCN(C(=O)CCCCCCCCCCNC(=O)[C@H](CO)n3cc(CCCSC)nn3)CC2)n1` gave HCMV inh -12, Pf growth 96h 0.52µM*, HCV inh -10% and Pf growth 48h 0.52µM*.
Screening CCOc1ccc(C(=O)Nc2nnc(S(=O)(=O)N(CC)c3ccccc3C)s2)cc1 returned HCMV inh 23.
`O=c1[nH]c(C2CCN(S(=O)(=O)c3cccc(C(F)(F)F)c3)CC2)nc2c1nnn2Cc1cccc(F)c1` gave HCMV inh inconclusive, Pf growth 96h inconclusive, HCV inh -16% and Pf growth 48h 7.4µM*.
Screening OC(c1ccco1)c1nc(-c2ccc(F)c(Cl)c2)cs1 (configuration not stated) returned HCMV inh -65*.
For CCOc1ccc2nc(N3CCN(C(=O)c4ccco4)CC3)sc2c1 the results were HCMV inh 23.
`COc1cc(C(=O)N2CCCCC2)ccc1OCC(=O)Nc1ccc(F)cc1` gave HCMV inh 7, Pf growth 96h -1%, HCV inh inconclusive and Pf growth 48h -9%.
Screening CCOc1ccc(CNC(=O)CCn2nc(C)c3c(C)n(-c4ccccc4)nc3c2=O)cc1 returned HCMV inh 8.

High-throughput results (PubChem BioAssay)
